In PubChem BioAssay (Tox21):
Values without a mark were called inactive. Records with an inconclusive call do not appear. Entries that show only a call come without a potency. The source made the active and inactive calls. Unless noted, calls come from the whole dose curve.

Tests used:
[1] = Nuclear factor erythroid 2-related factor 2/antioxidant responsive element (Nrf2/ARE) small molecule agonists: qHTS cell viability counter screen in human keratinocytes (AID 1919968; active = well fitted cell-killing curve with a large enough effect in the repeat runs; note: nearly all actives have a fitted effect of over 55% in size; note: potency is the fitted concentration of half-maximal effect); conditions: KeratinoSens HaCaT ARE cells viability, CellTiter-Fluor, 24 h; series mostly up to 92.4 µM
Summary of the method: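 Viability counter-screen: KeratinoSens reporter cells, DMSO-delivered compounds, 23 h at 37 C, CellTiter-Fluor fluorescence.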

[2] = Nuclear factor erythroid 2-related factor 2/antioxidant responsive element (Nrf2/ARE) small molecule agonists: luciferase reporter gene qHTS assay in human keratinocytes (AID 1919969); conditions: KeratinoSens HaCaT ARE-luciferase, luminescence, 24 h; series mostly up to 92.4 µM; note: nearly all actives have a fitted effect of over 35% in size; note: potency is the fitted concentration of half-maximal effect
[3] = target: Gonadotropin-releasing hormone receptor (Homo sapiens) (UniProt P30968); experiment: Human gonadotropin-releasing hormone receptor (GnRHR) small molecule agonists, calcium flux assay in GnRHR-HEK293 cells (AID 1920063); conditions: calcium flux fluorescence, agonist mode; series mostly up to 57.6 µM; note: nearly all actives have a fitted effect of over 35% in size; note: potency is the fitted concentration of half-maximal effect
Sequence of Gonadotropin-releasing hormone receptor (Homo sapiens) (P30968 whole entry, looked up): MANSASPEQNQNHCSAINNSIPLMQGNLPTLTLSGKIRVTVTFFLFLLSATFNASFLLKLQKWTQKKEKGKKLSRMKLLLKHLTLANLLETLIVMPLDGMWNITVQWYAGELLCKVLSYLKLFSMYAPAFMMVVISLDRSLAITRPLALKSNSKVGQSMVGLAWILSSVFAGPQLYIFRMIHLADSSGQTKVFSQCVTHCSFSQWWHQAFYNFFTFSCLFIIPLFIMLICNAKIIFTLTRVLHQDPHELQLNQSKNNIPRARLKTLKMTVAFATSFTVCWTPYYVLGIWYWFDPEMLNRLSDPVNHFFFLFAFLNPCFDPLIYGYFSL
Summary of the method: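 Tox21-format agonist screen using human GnRHR-expressing HEK293 cells and a fluorescent calcium dye; kinetic 3-min fluorescence reading after compound addition, 15-point concentration series run in triplicate.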

[4] = G protein-coupled receptor (GPCR) small molecule agonists, calcium flux assay: HEK293 wild type cell line counter screen (AID 1920065); conditions: HEK293 WT calcium flux, fluorescence, agonist mode; series mostly up to 57.6 µM; note: potency is the fitted concentration of half-maximal effect
Summary of the method: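 In this agonist-mode screen, ATP is the positive control and DMSO the vehicle. Cells grow 18 h before a 1 h dye incubation at 37 C; signal is taken at Ex/Em 480/540 over 3 min.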

[5] = p53 small molecule agonists, cell-based qHTS assay with rat liver microsomes (AID 1963578); conditions: HCT-116 p53RE-bla, beta-lactamase ratio, 16 h; series mostly up to 66 µM; note: potency is the fitted concentration of half-maximal effect
Summary of the method: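 Read-out is beta-lactamase reporter fluorescence (LiveBLAzer, 2 h, room temperature, dark) in p53RE-bla cells treated 16 h at 37 C with compound, rat liver microsomes and NADPH, both 0.5 mg/mL final.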

[6] = p53 small molecule agonists, cell-based qHTS assay with rat liver microsomes: qHTS cell viability counter screen (AID 1963580); conditions: p53RE-bla HCT-116 + rat microsomes, ATP viability, 16 h; series mostly up to 66 µM; note: nearly all actives have a fitted effect of over 45% in size
Summary of the method: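 Intracellular ATP, by CellTiter-Glo luminescence, defines viability. HCT-116 p53RE-bla cells, 4,000 per well, were compound-treated in the presence of rat liver microsomes and NADPH for 16 h at 37 C.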

[7] = p53 small molecule agonists, cell-based qHTS assay: qHTS cell viability counter screen (AID 1963581); conditions: p53RE-bla HCT-116 viability, ATP luminescence, 16 h; series mostly up to 66 µM; note: nearly all actives have a fitted effect of over 45% in size
Summary of the method: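 Compounds are pinned onto HCT-116 p53RE-bla cells and left 16 h at 37 C. Following the reporter FRET read, ATP is quantified by CellTiter-Glo luminescence after 30 min at room temperature.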

[8] = p53 small molecule agonists, cell-based qHTS assay (AID 1963582; active = well fitted activation curve with a large enough effect in the signal ratio in the repeat runs, not every such curve was filed as active; the % refers to the signal ratio); conditions: HCT-116 p53RE-bla reporter, beta-lactamase FRET ratio, 16 h; series mostly up to 66 µM
Summary of the method: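 Agonist activity was scored from beta-lactamase FRET fluorescence in p53RE-bla cells treated 16 h at 37 C with compounds in DMSO, substrate incubation being 2 h at room temperature.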

[9] = target: D(2) dopamine receptor (Homo sapiens) (UniProt P14416); experiment: Dopamine D2 receptor (DRD2) small molecule antagonists, cell-based qHTS assay (AID 1963595; active = well fitted inhibition curve with a large enough effect in the signal ratio in the repeat runs, with a control signal flat; the % refers to the signal ratio; note: potency is the fitted concentration of half-maximal effect); conditions: HEK293-DRD2 cAMP HTRF antagonist mode; series mostly up to 92.4 µM
Sequence of D(2) dopamine receptor (Homo sapiens) (P14416 whole entry, looked up): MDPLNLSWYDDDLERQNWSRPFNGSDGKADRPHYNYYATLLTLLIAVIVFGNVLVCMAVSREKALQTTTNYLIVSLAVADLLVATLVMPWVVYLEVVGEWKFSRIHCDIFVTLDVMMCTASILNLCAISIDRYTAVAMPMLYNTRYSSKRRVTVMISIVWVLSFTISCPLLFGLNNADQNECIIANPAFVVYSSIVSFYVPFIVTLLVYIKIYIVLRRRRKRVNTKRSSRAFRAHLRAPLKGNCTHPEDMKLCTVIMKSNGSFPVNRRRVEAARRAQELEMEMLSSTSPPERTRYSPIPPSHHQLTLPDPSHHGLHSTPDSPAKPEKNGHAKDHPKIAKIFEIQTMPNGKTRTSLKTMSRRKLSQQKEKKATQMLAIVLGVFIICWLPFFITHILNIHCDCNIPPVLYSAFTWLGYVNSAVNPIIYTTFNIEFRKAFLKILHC
Summary of the method: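 DRD2-HEK293; 0.1 mM Ro20-1724; cpd 10 min RT; NKH477 200 nM + quinpirole 12 nM, 30 min RT; HTRF cAMP (cAMP-d2/anti-cAMP cryptate), 665/620 nm ratio after 1 h.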

[10] = p53 small molecule agonists, cell-based qHTS assay with human liver microsomes: qHTS cell viability counter screen (AID 1963579); conditions: p53RE-bla HCT-116 viability, ATP luminescence, 16 h, HLM; series mostly up to 66 µM; note: nearly all actives have a fitted effect of over 45% in size
Summary of the method: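 Cells carrying the p53 response-element beta-lactamase reporter are treated for 16 h at 37 C with test compounds in the presence of human liver microsomes and NADPH (both 0.5 mg/mL final); ATP-based CellTiter-Glo luminescence then reports viability.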

[11] = target: 5-hydroxytryptamine receptor 2A (Homo sapiens) (UniProt P28223); experiment: 5-hydroxytryptamine receptor 2A (HTR2A) small molecule antagonists, cell-based qHTS assay (AID 1963586); conditions: HTR2A-CHO cells, DOI-induced calcium flux, fluorescence; series mostly up to 61.5 µM; note: nearly all actives have a fitted effect of over 45% in size; note: potency is the fitted concentration of half-maximal effect
Sequence of 5-hydroxytryptamine receptor 2A (Homo sapiens) (P28223 whole entry, looked up): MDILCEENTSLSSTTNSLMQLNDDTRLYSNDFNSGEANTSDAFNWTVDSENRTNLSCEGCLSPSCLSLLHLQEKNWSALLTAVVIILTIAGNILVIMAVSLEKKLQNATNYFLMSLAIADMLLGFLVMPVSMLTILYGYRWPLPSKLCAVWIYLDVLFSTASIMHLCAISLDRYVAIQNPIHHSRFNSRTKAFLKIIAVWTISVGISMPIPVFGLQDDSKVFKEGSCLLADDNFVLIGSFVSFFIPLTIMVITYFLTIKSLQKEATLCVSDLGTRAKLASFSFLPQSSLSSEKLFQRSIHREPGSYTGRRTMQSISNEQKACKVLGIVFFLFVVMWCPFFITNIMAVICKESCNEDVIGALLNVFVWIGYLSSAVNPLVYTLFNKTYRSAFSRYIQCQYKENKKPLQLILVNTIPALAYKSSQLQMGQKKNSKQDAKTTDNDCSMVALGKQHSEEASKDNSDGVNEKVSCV
Summary of the method: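 Antagonist-mode intracellular calcium assay: DOI (4 nM) added after 5 min compound pre-incubation at room temperature to dye-loaded HTR2A-CHO cells. Fluorescence followed for 3 min, sampled every second.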

[12] = target: 5-hydroxytryptamine receptor 2A (Homo sapiens) (UniProt P28223); experiment: 5-hydroxytryptamine receptor 2A (HTR2A) small molecule agonists, cell-based qHTS assay (AID 1963587); conditions: HTR2A-CHO cells, calcium flux fluorescence, agonist mode; series mostly up to 76.8 µM; note: nearly all actives have a fitted effect of over 30% in size; note: potency is the fitted concentration of half-maximal effect
Summary of the method: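 Kinetic calcium-flux fluorescence (2 min, 1 sec intervals) after compound addition in agonist mode. HTR2A-CHO cells were cultured 18 h, then dye-loaded 1 h at 37 C.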

[13] = target: Muscarinic acetylcholine receptor M1 (Homo sapiens) (UniProt P11229); experiment: Cholinergic receptor muscarinic 1 (CHRM1) small molecule antagonists, cell-based qHTS assay (AID 1963588); conditions: CHRM1-CHO antagonist mode, calcium flux fluorescence; series mostly up to 61.5 µM; note: nearly all actives have a fitted effect of over 40% in size; note: potency is the fitted concentration of half-maximal effect
Sequence of Muscarinic acetylcholine receptor M1 (Homo sapiens) (P11229 whole entry, looked up): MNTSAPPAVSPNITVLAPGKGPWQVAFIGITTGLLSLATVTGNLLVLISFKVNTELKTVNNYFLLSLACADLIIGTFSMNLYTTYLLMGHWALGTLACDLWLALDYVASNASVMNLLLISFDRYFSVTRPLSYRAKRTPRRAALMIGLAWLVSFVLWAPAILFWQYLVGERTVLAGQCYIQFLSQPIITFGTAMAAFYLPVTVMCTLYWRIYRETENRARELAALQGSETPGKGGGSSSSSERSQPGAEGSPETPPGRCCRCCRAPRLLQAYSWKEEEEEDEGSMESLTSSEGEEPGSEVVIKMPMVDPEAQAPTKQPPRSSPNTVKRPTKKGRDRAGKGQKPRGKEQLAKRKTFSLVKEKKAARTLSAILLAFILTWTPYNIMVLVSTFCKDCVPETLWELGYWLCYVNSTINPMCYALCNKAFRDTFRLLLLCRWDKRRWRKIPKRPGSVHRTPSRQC
Summary of the method: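 CHRM1-CHO calcium-flux assay, antagonist mode. Cells were seeded 18 h, dye-loaded 1 h at 37 C and given compound for 5 min at RT, then acetylcholine was added at 50nM. FDSS fluorescence was read 3 min; 15 concentrations, three runs.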

[14] = target: Muscarinic acetylcholine receptor M1 (Homo sapiens) (UniProt P11229); experiment: Cholinergic receptor muscarinic 1 (CHRM1) small molecule agonists, cell-based qHTS assay (AID 1963589); conditions: CHRM1-CHO cells, agonist mode, calcium flux fluorescence; series mostly up to 76.8 µM; note: nearly all actives have a fitted effect of over 35% in size; note: potency is the fitted concentration of half-maximal effect
Summary of the method: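 Stable CHRM1-CHO cells (human receptor) were incubated 18 h, dye-loaded for 1 h at 37 C and exposed to test compounds for agonist activity, with calcium-dependent fluorescence followed kinetically.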

[15] = cAMP Responsive Elements (CRE) small molecule agonists, cell-based qHTS assay (AID 1963590); conditions: CRE-bla HEK293T, beta-lactamase FRET ratio, 3 h; series mostly up to 92.4 µM
Summary of the method: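 FRET-based beta-lactamase readout (LiveBLAzer B/G, 2 h RT) quantified CRE activation in HEK 293T CRE-bla cells after 3 h treatment with DMSO-dissolved compounds.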

[16] = target: Beta-2 adrenergic receptor (Homo sapiens) (UniProt P07550); experiment: Adrenergic beta2 receptor (ADRB2) small molecule antagonists, cell-based qHTS assay (AID 1963592); conditions: CHO-ADRB2 cells, isoproterenol-stimulated cAMP HTRF ratio, 0.5 h; series mostly up to 92.4 µM; note: nearly all actives have a fitted effect of over 50% in size
Sequence of Beta-2 adrenergic receptor (Homo sapiens) (P07550 whole entry, looked up): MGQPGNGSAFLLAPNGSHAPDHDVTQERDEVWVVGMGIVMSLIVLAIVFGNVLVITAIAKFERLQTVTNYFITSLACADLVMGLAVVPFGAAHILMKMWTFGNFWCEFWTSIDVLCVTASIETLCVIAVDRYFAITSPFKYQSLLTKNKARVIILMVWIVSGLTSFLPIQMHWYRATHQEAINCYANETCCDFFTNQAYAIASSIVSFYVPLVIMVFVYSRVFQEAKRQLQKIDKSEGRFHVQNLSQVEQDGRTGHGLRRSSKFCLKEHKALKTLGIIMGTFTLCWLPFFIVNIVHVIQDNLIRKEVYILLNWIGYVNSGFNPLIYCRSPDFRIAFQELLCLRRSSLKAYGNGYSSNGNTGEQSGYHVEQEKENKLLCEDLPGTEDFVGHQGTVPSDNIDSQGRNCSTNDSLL
Summary of the method: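 Cells (CHO, stable ADRB2 overexpression) incubated 18-20hr at 37C; compounds added from DMSO; agonist mix (1nM isoproterenol, 100uM IBMX, 25uM Ro-20-1724) added; 0.5hr RT; d2-cAMP and anti-cAMP-cryptate added; 1hr RT; 665/615 nm read.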

[17] = target: Beta-2 adrenergic receptor (Homo sapiens) (UniProt P07550); experiment: Adrenergic beta2 receptor (ADRB2) small molecule agonists, cell-based qHTS assay (AID 1963593); conditions: CHO-ADRB2 cells, cAMP HTRF, 30 min; series mostly up to 92.4 µM;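 note: CHO cells stably overexpressing human ADRB2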
Summary of the method: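 CHO cells stably over-expressing ADRB2 were plated overnight at 37C, then dosed with compounds plus a stimulation mix containing 100uM IBMX and 25uM Ro-20-1724 for 0.5hr at room temperature. cAMP was measured by HTRF competition, 1hr.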

[18] = cAMP Responsive Elements (CRE) small molecule antagonists, cell-based qHTS assay (AID 1963591; active = well fitted inhibition curve with a large enough effect in the signal ratio in the repeat runs, not every such curve was filed as active; the % refers to the signal ratio); conditions: CRE-bla HEK293T, beta-lactamase FRET ratio; series mostly up to 92.4 µM
Summary of the method: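 qHTS in CRE-bla HEK 293T cells: compound in DMSO, then 0.25 uM NKH477 (final), 3 h at 37 °C/5% CO2; beta-lactamase FRET read-out after 2 h substrate incubation.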

[19] = target: D(2) dopamine receptor (Homo sapiens) (UniProt P14416); experiment: Dopamine D2 receptor (DRD2) small molecule agonists, cell-based qHTS assay (AID 1963594); conditions: HEK293-DRD2 cAMP HTRF, agonist mode, 30 min; series mostly up to 92.4 µM; note: nearly all actives have a fitted effect of over 35% in size
Summary of the method: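 cAMP accumulation in DRD2-HEK293 cells measured by HTRF after 1 h detection; compounds added 10 min before NKH477 (200nM […]) forskolin-analogue stimulation, 30 min at room temperature, with Ro20-1724 present at 0.1 mM final.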

| Compound | Potency [1] | Potency [2] | Potency [3] | Potency [4] | Potency [5] | Potency [6] | Potency [7] | Potency [8] | Potency [9] | Potency [10] | Potency [11] | Potency [12] | Potency [13] | Potency [14] | Potency [15] | Potency [16] | Potency [17] | Potency [18] | Potency [19] |
| --- | --- | --- | --- | --- | --- | --- | --- | --- | --- | --- | --- | --- | --- | --- | --- | --- | --- | --- | --- |
| CNCC(O)c1ccc(O)c(O)c1 (stereo not drawn) | inactive | inactive | 0.0425 µM (active) | inactive | inactive | inactive | inactive | inactive | 5.31 µM (active) |  |  |  |  |  |  |  |  |  |  |
| CC(C)(C)c1cc(O)c(C(C)(C)C)cc1O | inactive | 15.4 µM (active) | 5.49 µM (active) | 34.7 µM (active) | inactive | inactive | inactive |  | inactive | inactive | 14.9 µM (active) | 1.1 µM (active) | 18.8 µM (active) | 11 µM (active) | inactive | inactive | inactive |  |  |
| c1ccc(CN(Cc2ccccc2)Cc2ccccc2)cc1 | inactive | 54.4 µM (active) | inactive | inactive |  | inactive | inactive |  | inactive | inactive | inactive | inactive | inactive | inactive | inactive |  | inactive | inactive | inactive |
| NCc1ccccc1 | inactive | inactive | inactive | inactive | inactive | inactive | inactive |  | inactive |  | inactive | inactive |  | inactive | inactive |  | inactive | inactive | inactive |
| Cc1cccc(C)c1NC(=O)CN(CC(=O)O)CC(=O)O | inactive | inactive | inactive | inactive |  | inactive | inactive |  | inactive | inactive | inactive | inactive | inactive | inactive | inactive | inactive |  | inactive | inactive |
| COC(=O)C1=C(C)NC(C)=C(C(=O)OC(C)C)C1c1cccc2nonc12 (stereo not drawn) | inactive | inactive | inactive | inactive |  | inactive | inactive |  | inactive | inactive |  | inactive | inactive | inactive | inactive |  |  | inactive | inactive |
| CCOC(=O)C1=C(C)NC(C)=C(C(=O)OCC)C1c1ccccc1/C=C/C(=O)OC(C)(C)C | 18.8 µM (active) | inactive | inactive | inactive | 19.9 µM (active) | inactive |  |  | inactive | inactive |  |  |  |  |  | inactive |  |  | inactive |
| CC(C)OC(=O)CCC(=O)OC(C)C | inactive | inactive | inactive | inactive | inactive | inactive |  | inactive | inactive |  | inactive | inactive | inactive | inactive |  | inactive |  | inactive | inactive |
| CCCOC(OCCC)OCCC | inactive | inactive | inactive | inactive |  | inactive | inactive |  | inactive | inactive | inactive | inactive | inactive | inactive | inactive | inactive | inactive | inactive | inactive |
| Cc1ccc2ccc3cccc4ccc1c2c34 | inactive | inactive | inactive | inactive |  | inactive | inactive |  |  | inactive | inactive |  | inactive | inactive |  | inactive |  | inactive | inactive |
| CC(=O)OC(C)C[N+](C)(C)C (stereo not drawn) | inactive | inactive | 1.07 µM (active) | inactive | inactive | inactive |  | inactive | inactive | inactive | inactive | inactive |  |  | inactive | inactive |  |  | inactive |
| CCCCCCCCCCCCCBr | inactive | inactive | inactive | inactive |  | inactive | inactive |  | inactive | inactive | inactive | inactive |  | inactive | inactive | inactive | inactive | inactive |  |
| CC(C)Nc1ccc(NC(C)C)c2c1C(=O)c1ccccc1C2=O | inactive | inactive | inactive | inactive | inactive | inactive |  | inactive | inactive | inactive | inactive | inactive | inactive | inactive | inactive | inactive | inactive | inactive |  |
| O=C(/C=C/c1ccc(O)c(O)c1)O[C@@H]1C[C@@](OC(=O)/C=C/c2ccc(O)c(O)c2)(C(=O)O)C[C@@H](O)[C@@H]1O | inactive | inactive | inactive | inactive |  | inactive | inactive | inactive | inactive | inactive | inactive | inactive | inactive | inactive | inactive | inactive | inactive |  | inactive |
| Cc1ccc2nc(-c3ccc(N)cc3)sc2c1S(=O)(=O)O | inactive | 10.7 µM (active) | inactive | inactive | 17.9 µM (active) | inactive | inactive |  | inactive |  | inactive | inactive | inactive | inactive |  | inactive | inactive | inactive | inactive |
| CC(C)OC(=O)c1ccccc1C(=O)OC(C)C | inactive | inactive | inactive | inactive |  | inactive | inactive |  | inactive | inactive |  | inactive | inactive | inactive | inactive | inactive |  | inactive | inactive |
| CS(=O)(=O)CCNCc1ccc(-c2ccc3ncnc(Nc4ccc(OCc5cccc(F)c5)c(Cl)c4)c3c2)o1 | 29.8 µM (active) | inactive | inactive | inactive |  | inactive | inactive |  | inactive | inactive | inactive | inactive | inactive | 0.012 µM (active) |  |  |  |  | inactive |
